Assay outcomes from PubChem BioAssay.
The sample as a whole holds a higher share of hits than the screen did.
Shiga inhibitor: Shiga toxin inhibition | Vero cells, Shiga toxin protein synthesis inhibition reporter | inhibition, % at 38.7 µM | 290,000 tested, 9.2% active | AID 2315; in the data active = inhibition mostly above about 28%, no sharp cut-off; inactive = mostly below about 43%; note: 0% is about no effect
Marburg entry inh: blocks Marburg virus binding to or entry into cells | Marburg virus pseudotyped entry inhibition, cell reporter | Potency, µM (titrated, usually from 37.8 µM), inactives show top-dose activity change, negative = inhibition, hits mostly inhibitors | 300,000 tested, 1.8% active; calls by dose curve; tested in HEK293 cells; note: potency is the fitted concentration of half-maximal effect; % is set by controls: 0 for no effect and ±100 for the full control effect
CHX counter: affects cycloheximide protein synthesis inhibition readout, counter-screen | 300,000 tested, 12% active | max response, % | cell reporter, cycloheximide protein synthesis inhibition counterscreen; in the data active = max response mostly above about 13%, no sharp cut-off; inactive = mostly below about 14%; note: read at 38.3 µM for the half of the compounds with a filed dose; 0% is about no effect
LASV entry inh: Lassa virus entry inhibition; Lassa virus pseudotype entry inhibition, cell reporter; Potency, µM (titrated, usually from 37.9 µM), for inactives: at the highest dose activity change, negative = inhibition, actives largely listed as inhibitors; 300,000 tested, 1.2% active; calls by dose curve; tested in HEK293 cells; note: potency is the fitted concentration of half-maximal effect; % is set by controls: 0 for no effect and ±100 for the full control effect; nearly all actives have a fitted effect of over 50% in size
Vaccinia mCherry: inhibitors of vaccinia virus infection (mCherry reporter signal); Vaccinia virus mCherry reporter infection, fluorescence; Potency, µM (titrated, usually from 36.5 µM), without a hit: top-dose activity change, negative = inhibition, actives largely listed as inhibitors; 310,000 tested, 0.63% active; calls by dose curve; tested in A549 cells; note: potency is the fitted concentration of half-maximal effect; % is set by controls: 0 for no effect and ±100 for the full control effect; nearly all actives have a fitted effect of over 35% in size
Vaccinia Venus: inhibitors of vaccinia virus (Venus reporter); Vaccinia virus Venus reporter expression, fluorescence; Potency, µM (series often up to 36.5 µM), inactives show at the highest dose activity change, negative = inhibition, hits mostly inhibitors; 330,000 tested, 0.46% active; AID 720580; calls by dose curve; tested in A549 cells; note: potency is the fitted concentration of half-maximal effect; % is set by controls: 0 for no effect and ±100 for the full control effect; nearly all actives have a fitted effect of over 30% in size
* marks the source's active call; other numbers are inactive results; i = inactive; ? = inconclusive; nt = not tested or not shown; + = active, no number; [ ] = remark or other dose.

SMILES	Shiga inhibitor	Marburg entry inh	CHX counter	LASV entry inh	Vaccinia mCherry	Vaccinia Venus
COc1ccc2c(c1)C(C)=CC(C)(C)N2S(=O)(=O)c1ccc(C)cc1	24	?	-1	?	?	-23%
COc1ccc(-c2noc(-c3ccc(NCc4ccc(C)cc4)c([N+](=O)[O-])c3)n2)cc1OC	nt	-16%[46.1 µM]	nt	-1%[46.1 µM]	-4%	-3%
O=C(O)C(Oc1ccc2c3c(c(=O)oc2c1)CCC3)c1ccccc1 (centres undefined)	2	10%	11	-5%	-12%	-10%
Cc1cccc(-c2nc3cc(NC(=O)C4CCCO4)ccc3o2)c1 (centres undefined)	+	7.1µM*	67*	7.9µM*	i	-12%
COc1cc(/C=N/NC(=O)CN(Cc2ccccc2)S(=O)(=O)c2ccc3c(c2)OCCO3)ccc1O	-10	36%	0	?	-8%	-10%
CC(C)C(=O)N1CCN(c2nc3ccc(Cl)cc3s2)CC1	62*	nt	36*	nt	nt	nt
Cc1ccc(/C=N/NC(=O)c2ccc3c(c2)OCCO3)s1	55*	?	38*	?	-22%	-26%
O=[N+]([O-])c1ccc(OCc2cnc(Cl)s2)c([N+](=O)[O-])c1	38	12%[14.2 µM]	20*	-8%	-30%	-12%
CC(=O)c1cccc(NC(=O)CCCOc2ccc(C)cc2)c1	-9	5%	0	9%	-10%	-8%
COc1cccc(/C=N/Nc2c(Cl)cncc2Cl)c1O	84*	?	32*	?	?	?
C/C(=N\Nc1nc(C)cc(-c2ccccc2)n1)c1ccc(F)cc1	11	nt	7	nt	nt	nt
O=c1oc2ccccc2cc1-c1nnc(NCc2ccco2)s1	70*	?	32*	?	nt	nt
CC(C)OCCCNC(=O)c1ccc(NC(=O)C2=CSCCO2)cc1	5	?	1	?	-12%	-6%
Cc1c(C(=O)N(C)C)sc2c1c(=O)n(-c1ccc(F)cc1)c(=O)n2Cc1ccccc1C#N	nt	nt	nt	20%[46.1 µM]	-4%	4%
CCCS/C(N)=N/N=C/c1ccccc1O	50*	?	38*	?	nt	-13%
COc1ccc2cc(C(=O)C3CCCN(C4CCOCC4)C3)ccc2c1 (centres undefined)	-11	7.9µM*	-3	2%[46.1 µM]	-23%	-22%
O=C(NCCc1ccc2c(c1)OCCO2)c1ccccn1	78*	-12%[46.1 µM]	42*	?	-15%	0%
COC(=O)c1ccccc1C(=O)N1CCCC(CNC(=O)c2ccc(F)cc2)C1 (centres undefined)	4	16%[46.1 µM]	12*	24%[46.1 µM]	-13%	-9%
COc1cccc2cc(C(C)=O)c(=O)oc12	-15	-10%	2	-3%	nt	nt
C#CCCCON=C1C[C@@H](O)[C@H](O)[C@H]2[C@@H]3C(=O)N(c4ccc(F)cc4F)C(=O)[C@@H]3CC[C@@H]12	nt	-8%[14.2 µM]	nt	nt	nt	nt
COc1cccc(CNC(=O)Cn2cc3c(n2)-c2c(oc(C(=O)N4CCOCC4)c2C)CC3)c1	nt	nt	nt	-2%[46.1 µM]	-14%	-11%
O=C(Cn1cnc2ccccc2c1=O)c1ccc2ccccc2c1	68*	7%	56*	23%	nt	-19%
CC(C)NC(=O)c1cc(-c2cccs2)on1	57*	?	31*	?	-21%	-14%
CCn1nnnc1SCC(=O)c1cccc(OC)c1	14	?	19*	1%	-11%	-6%
Cc1nn(S(=O)(=O)c2ccc(C(C)C)cc2)c(C)c1S(=O)(=O)N1CCCCCC1	nt	nt	nt	-2%[46.1 µM]	4%	6%
SMILES	Shiga inhibitor	Marburg entry inh	CHX counter	LASV entry inh	Vaccinia mCherry	Vaccinia Venus
Nc1nnnn1CC(=O)N/N=C/C=C/c1ccccc1	24	0%[46.1 µM]	-2	4%	i[7.34 µM]	-3%[7.34 µM]
Cc1cc(C)c(NC(=O)C(C)n2c(=O)cc(C)c3c(C)nn(-c4ccccc4)c32)c(C)c1 (centres undefined)	nt	nt	nt	-2%[46.1 µM]	-8%	1%
COc1ccc(/C=N/OCC(=O)NC(c2ccccc2)c2ccccc2)c(OC)c1	-5	?	-4	2.2µM*	-12%	-28%
CC(=O)Nc1ccc2nc(-c3cccn3C)[nH]c2c1	nt	4%[46.1 µM]	17*	-4%[46.1 µM]	-13%	-12%
O=c1c2sc3ccccc3c2n(Cc2ccc(F)cc2Cl)c(=O)n1Cc1ccccc1	nt	?	nt	2%[46.1 µM]	-2%	-9%
CCN1CCCC1CNC(=O)c1cnn(-c2nccc(-c3cccs3)n2)c1C1CC1 (centres undefined)	nt	nt	nt	nt	-9%	-6%
N#Cc1c(NC(=O)c2cccc3ccccc23)sc2c1CCCC2	nt	nt	nt	0.2µM*	nt	nt
COc1ccc(-c2oc3cccnc3c2-c2ccc(OC)nc2)cc1	22*	nt	25*	nt	?	-7%
COc1ccc(CNc2ccccc2SC)cc1OC	33	-26%	37*	-9%	-27%	-15%
CC(C)N(C(=O)[C@H]1C[C@H](CC(=O)NCc2cccc(C(F)(F)F)c2)C(=O)N2CCc3c([nH]c4ccc(Cl)cc34)[C@]12C)C(C)C	nt	nt	nt	nt	?	11µM*
CCC(C)N1C(=O)N(c2cccc(Cl)c2)C(C)(O)CC1(C)C (centres undefined)	19	nt	-6	nt	nt	nt
CCOC(=O)c1c(NC(=O)CSc2nc3ccc(C)cc3[nH]2)sc2c1CC(C)(C)NC2(C)C	nt	?	nt	10µM*	-25%	?
Cc1cccc(C(=O)N2CCC(=O)N(C(COCc3ccc(Cl)cc3)Cc3ccccc3)CC2)c1 (centres undefined)	-18	-4%	-6	10µM*	-25%	-28%
CCOc1cc(/C=C/C(=O)c2ccc(OC)c(CN3CCOCC3)c2)cc(Br)c1O	1	?	-6	?	11µM*	184%
CC(Oc1ccccc1)C(=O)Nc1nnc(C2CCCCC2)s1 (centres undefined)	130*	1%[46.1 µM]	49*	20%	-19%	-7%
CCC(=O)N1N=C(c2ccc(C)o2)CC1c1ccc(N(C)C)cc1 (centres undefined)	35	nt	3	nt	nt	nt
CCOC(=O)C1CCN(CC(=O)Nc2c(C(=O)OC)[nH]c3ccc(Cl)cc23)CC1	-11	10µM*	-3	?	-1%	-5%
CC(=O)N1CCC(O)(c2cccc(C(F)(F)F)c2)CC1	-19	-9%	-4	0%	i	-7%
O=C(N=Nc1c(O)[nH]c2ccccc12)c1cccc(S(=O)(=O)N2CCCCC2)c1	63*	19%	12*	12%	i	-5%
Cc1ccn2cc(-c3cccc(NC(=O)c4cccs4)c3)nc2c1	36	?	22*	-13%	-10%	-24%
COc1ccc2[nH]c(C)c(CCNC(=S)Nc3ccc(C)cc3)c2c1	16	nt	1	nt	nt	nt
CCCCC1CCC(C(=O)N2CC(=O)Nc3ccc(C)cc3C2c2ccc(F)cc2)CC1 (centres undefined)	nt	?	nt	?	i	-25%
O=C(c1ccco1)N1CCn2c1nc1ccccc12	53*	?	29*	18%	nt	-30%
CCN(Cc1ccccc1)c1ccc(/C=C/c2nccc3ccccc23)cc1	nt	nt	nt	nt	18%	22%
Cc1c(Cl)cccc1NC(=O)c1ccc2nc(C(C)C)oc2c1	nt	nt	nt	9%[46.1 µM]	i	4%
CC(O)(c1cccc(F)c1)c1nc(-c2ccc3ccccc3c2)cs1 (centres undefined)	nt	nt	nt	nt	i	3%
Oc1c(Br)cc(C2N=C(c3ccccc3)NO2)cc1Br (centres undefined)	103*	3%	26*	-3%	-20%	-16%
Cc1ccc(Cl)cc1N1CCN(C(=O)Cn2ncc3c([nH]c4ccccc43)c2=O)CC1	nt	nt	nt	11%[46.1 µM]	3%	-11%
